# Source: PubChem BioAssay (NCATS)
# Values joined by “and” are separate entries in the source; they are usually repeats but may differ in a detail not shown here. Equal entries are not always repeated. Inconclusive results are not listed. Some compounds were tested as several samples or in several runs, with calls that do not always agree. Active and inactive are the calls of the source. Unless noted, calls come from the whole dose curve; as a rule, active = well fitted curve in either direction with a large enough effect (not every such curve was filed as active); inconclusive = small, poorly fitted or top-dose-only effect, or another doubt; inactive = flat fitted curve, though single readings scatter.
# Assays:
# [1] = AP1 Signaling Pathway (AID 357); conditions: ME-180 AP-1-bla reporter, EGF-induced, beta-lactamase ratio, 5 h;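 note: ME-180 reporter cells stimulated with EGF at its EC50 level; % is set by controls: 0 for no effect and ±100 for the full control effect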
# In short: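 Cells are seeded overnight, exposed to compound titrations and an EC50 level of EGF for 5 hours at 37 °C, then loaded with CCF4 dye for 2.5 hours. Beta-lactamase activity under the AP-1 element is read as a blue/green ratio.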
# [2] = target: Cytochrome P450 1A2 (Homo sapiens) (UniProt P05177); assay: p450-cyp1a2 (AID 410; calls by dose curve; note: potency is the fitted concentration of half-maximal effect;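 for activity change, negative = inhibition: -100% = full effect of reference inhibitor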); conditions: recombinant CYP1A2, luciferin-ME demethylation, luminescence; series mostly up to 57 µM
# In short: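 O-Demethylation of luciferin 6' methyl ether by human CYP1A2 is monitored as luciferase luminescence. Substrate sits at Km (100uM); enzyme is 20nM. Values are scaled to 57 uM furafylline as maximal inhibition.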
# [3] = Stat Signaling Pathway (AID 446); conditions: ME-180 (cervical carcinoma) SIE beta-lactamase reporter, IL-6 stimulated, 5 h;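 note: ME-180 cervical cancer cells given 40 pM IL-6 alongside compound; SIE-controlled beta-lactamase reporter measured as 460/530 nm FRET emission ratio; % is set by controls: 0 for no effect and ±100 for the full control effect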
# In short: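 Overnight-plated ME-180 cells bearing a STAT Inducible Element beta-lactamase reporter; 5 h co-exposure to compound and 40 pM IL-6; values normalized to 300 pM IL-6 and 125 nM JAK inhibitor controls.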
# [4] = NFAT Signaling Pathway (AID 444); conditions: Jurkat NFAT-bla M1, carbachol, beta-lactamase ratio, 5 h;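 note: carbachol stimulus at about its EC50 of 1 µM final; % is set by controls: 0 for no effect and ±100 for the full control effect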
# In short: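 Read-out: CCF4 FRET ratio (460 nm/530 nm) after 1 h RT dye loading, used for %activity and AC50 from titration series. Cells: Jurkat NFAT-β-lactamase/M1 line, treated with compound plus 1 uM carbachol for 5 h, 37 °C.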
# [5] = Cell Viability - BJ (AID 421; calls by dose curve;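 note: potency is the fitted concentration of half-maximal effect; cells exposed to compound for 40 hours at 37 °C before readout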); conditions: BJ fibroblast viability, qHTS
# In short: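 Quantitative HTS: ATP depletion in BJ cells after 40 hr compound exposure in complete culture medium, detected with CellTiter-Glo; AC50 from standard Hill fits.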
# [6] = Cell Viability - Jurkat (AID 426;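 active = dose-dependent loss of cell ATP signal giving a full or clear fitted curve, ranked by lower potency value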;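 note: potency is the fitted concentration of half-maximal effect; cells exposed to compound for 40 hours at 37 °C before ATP read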); conditions: qHTS
# In short: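 Cells of the human T-cell leukemia line Jurkat (E6-1) are seeded at 5000 per well, treated with compound across a concentration range for 40 hours at 37 °C, then lysed with CellTiter-Glo; luminescence reports ATP.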
# [7] = Cell Viability - Hek293 (AID 427;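 active = compounds whose dose-response curve shows a full or clear partial loss of cell viability, called from curve shape rather than a numeric limit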;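 note: potency is the fitted concentration of half-maximal effect; cells exposed to compound for 40 hours at 37 °C before reading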); conditions: qHTS
# In short: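 AC50 values derive from Hill-modelled concentration-response of ATP-based luminescence, normalized between DMSO-only and 100 uM tamoxifen controls. Cells were exposed in complete culture medium for 40 hr at 37 °C before detection.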
# [8] = Cell Viability - HepG2 (AID 433; calls by dose curve;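 note: potency is the fitted concentration of half-maximal effect; potency for ATP loss meaning cytotoxicity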); conditions: qHTS
# In short: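 Cytotoxicity is scored as loss of intracellular ATP in HepG2 cells exposed to compounds for 40 h. Concentration-response curves, normalized to DMSO and 100 uM tamoxifen, give AC50 values.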
# [9] = Cell Viability - MRC5 (AID 434; calls by dose curve;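 note: potency is the fitted concentration of half-maximal effect; potency reflects cytotoxicity seen as loss of intracellular ATP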); conditions: MRC5 lung fibroblast viability, qHTS
# In short: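 AC50 values come from Hill-equation fits of intracellular ATP loss, measured by CellTiter-Glo luminescence. Normal lung fibroblasts (MRC5) had 40 hr compound treatment at 37 C, normalized between DMSO and 100 uM tamoxifen.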
# [10] = at 38 µM (top of the series) unless noted
# Cytochrome P450 1A2 (Homo sapiens), sequence (P05177 whole entry, looked up): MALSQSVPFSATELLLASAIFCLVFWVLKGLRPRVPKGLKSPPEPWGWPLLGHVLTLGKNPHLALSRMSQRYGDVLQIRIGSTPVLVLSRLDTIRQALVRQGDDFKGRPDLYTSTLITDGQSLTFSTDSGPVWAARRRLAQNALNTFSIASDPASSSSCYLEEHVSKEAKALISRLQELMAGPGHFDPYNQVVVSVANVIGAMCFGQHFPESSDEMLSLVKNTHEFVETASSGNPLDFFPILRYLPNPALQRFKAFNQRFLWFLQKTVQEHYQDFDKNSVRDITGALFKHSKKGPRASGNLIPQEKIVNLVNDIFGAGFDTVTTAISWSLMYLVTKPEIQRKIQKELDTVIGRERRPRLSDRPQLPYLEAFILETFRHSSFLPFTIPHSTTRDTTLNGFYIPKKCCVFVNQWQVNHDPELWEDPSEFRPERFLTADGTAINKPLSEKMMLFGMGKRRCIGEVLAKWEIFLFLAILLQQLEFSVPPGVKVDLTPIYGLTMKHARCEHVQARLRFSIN
structure (smiles),measurement,setting,value
N#C/C(=C\c1ccc(O)c(O)c1)C(=O)NCCCc1ccccc1,"activity change, negative = inhibition",[1]; at 17.2 µM (top of the series),-12.8% (inactive)
same,Potency,[2],12.6 µM (active)
same,"activity, negative = inhibition",[3]; at 17.2 µM (top of the series),-22.9% (inactive)
same,"activity, negative = inhibition",[3]; at 38 µM (top of the series),-10.2% (inactive)
Clc1ccc(N2CCN(Cc3c[nH]c4ncccc34)CC2)cc1,Potency,[2],inactive and 15.8 µM (active)
same,"activity change, negative = inhibition",[4]; [10],-18.8% (inactive)
same,"activity, negative = inhibition",[3]; at 38 µM (top of the series),-44.5% (inactive)
COc1ccccc1N1CCN(CCN(C(=O)c2ccc(I)cc2)c2ccccn2)CC1,"activity change, negative = inhibition",[1]; at 38 µM (top of the series),-13.6% (inactive)
same,"activity change, negative = inhibition",[4]; [10],-16.4% (inactive)
C[N+](C)(CCCCCC[N+](C)(C)CCCN1C(=O)c2cccc3cccc(c23)C1=O)CCCN1C(=O)c2cccc3cccc(c23)C1=O,"activity change, negative = inhibition",[1]; at 38 µM (top of the series),14% (inactive)
same,Potency,[2],inactive
same,"activity, negative = inhibition",[3]; at 38 µM (top of the series),0.109% (inactive)
N#C/C(=C\c1c[nH]c2ccccc12)C(=O)c1ccc(O)c(O)c1,Potency,[2],1.26 µM (active)
same,"activity change, negative = inhibition",[4]; [10],0.356% (inactive)
same,"activity, negative = inhibition",[3]; at 38 µM (top of the series),-11% (inactive)
NCCCCC(=O)O,Potency,[2],inactive
same,"activity change, negative = inhibition",[4]; [10],-1.14% (inactive)
same,"activity, negative = inhibition",[3]; at 38 µM (top of the series),0.307% (inactive)
CN1[C@@H](CC(=O)c2ccccc2)CCC[C@H]1C[C@H](O)c1ccccc1,"activity change, negative = inhibition",[1]; at 17.2 µM (top of the series),1.25% (inactive)
same,"activity, negative = inhibition",[3]; at 17.2 µM (top of the series),5.71% (inactive)
N#C/C(=C\c1ccc(O)c(O)c1)C(=O)c1ccc(O)c(O)c1,Potency,[2],31.6 µM (active)
same,"activity change, negative = inhibition",[4]; [10],-9.14% (inactive)
CC(=O)SCC[N+](C)(C)C,Potency,[2],inactive
same,"activity change, negative = inhibition",[4]; [10],9.71% (inactive)
same,"activity, negative = inhibition",[3]; at 38 µM (top of the series),1.77% (inactive)
O=c1[nH]c2cc(C(F)(F)F)ccc2n1-c1cc(C(F)(F)F)ccc1O,"activity change, negative = inhibition",[1]; at 38 µM (top of the series),-14.9% (inactive)
same,"activity change, negative = inhibition",[4]; [10],7.55% (inactive)
Cc1c(N)c(=O)n(-c2ccccc2)n1C,"activity change, negative = inhibition",[1]; at 17.2 µM (top of the series),7.65% (inactive)
same,"activity change, negative = inhibition",[4]; [10],-9.93% [at 17.2 µM] (inactive)
same,"activity, negative = inhibition",[3]; at 17.2 µM (top of the series),3.23% (inactive)
CC(C)Cc1ccc([C@H](C)C(=O)O)cc1,Potency,[2],inactive
same,"activity change, negative = inhibition",[4]; at 17.2 µM (top of the series),-2.57% (inactive)
same,"activity change, negative = inhibition",[4]; at 38 µM (top of the series),-3.84% (inactive) and 2.4% (inactive)
same,"activity, negative = inhibition",[3]; at 17.2 µM (top of the series),-0.514% (inactive)
same,"activity, negative = inhibition",[3]; at 38 µM (top of the series),-0.822% (inactive) and 26.9% (inactive)
Nc1ccc(O)c(C(=O)O)c1,Potency,[2],inactive
same,Potency,[5],> 92 µM (inactive)
same,Potency,[6],> 92 µM (inactive)
same,Potency,[7],> 92 µM (inactive)
same,Potency,[8],> 92 µM (inactive)
same,Potency,[9],> 92 µM (inactive)
same,"activity change, negative = inhibition",[4]; [10],-25.5% [at 17.2 µM] (inactive)
same,"activity, negative = inhibition",[3]; at 17.2 µM (top of the series),-23.9% (inactive)
O=C(O)c1ccccc1Nc1cccc(C(F)(F)F)c1,Potency,[2],3.98 µM (active)
same,"activity change, negative = inhibition",[4]; [10],-44% [at 17.2 µM] (inactive)
same,"activity, negative = inhibition",[3]; at 17.2 µM (top of the series),-14.4% (inactive) and -17.3% (inactive)
C=C[C@H]1CN2CC[C@@H]1C[C@@H]2[C@@H](O)c1ccnc2ccc(OC)cc12,Potency,[2],inactive
same,"activity change, negative = inhibition",[4]; [10],-6.92% (inactive) and -0.71% (inactive)
same,"activity, negative = inhibition",[3]; at 38 µM (top of the series),-15% (inactive) and 18.5% (inactive)
CN1CCc2ccccc2Cc2[nH]c3ccccc3c2CC1,"activity change, negative = inhibition",[1]; at 38 µM (top of the series),8.89% (inactive)
same,"activity change, negative = inhibition",[4]; [10],-7.31% (inactive)
same,"activity, negative = inhibition",[3]; at 38 µM (top of the series),-13.2% (inactive)
Cc1cc(NC(=O)Nc2ccc3c(ccn3C)c2)sn1,Potency,[2],10 µM (active) and 5.01 µM (active)
same,"activity change, negative = inhibition",[4]; [10],10.3% (inactive)
N.N.O=C(O)C1(C(=O)O)CCC1.[Pt],"activity change, negative = inhibition",[1]; at 38 µM (top of the series),-8.77% (inactive)
same,"activity change, negative = inhibition",[4]; [10],13.9% (inactive)
Nc1nc(Cl)nc2c1ncn2[C@@H]1O[C@H](CO)[C@@H](O)[C@H]1O,"activity change, negative = inhibition",[4]; [10],22.4% [at 17.2 µM] (inactive)
same,"activity, negative = inhibition",[3]; at 17.2 µM (top of the series),24.3% (inactive)
CCCN(CC1CC1)c1nc(C)nc(Nc2c(Cl)cc(Cl)cc2Cl)c1Cl,Potency,[2],inactive
same,"activity, negative = inhibition",[3]; at 38 µM (top of the series),-12.8% (inactive)
Fc1ccc(C(OCCCc2cnc[nH]2)c2ccc(F)cc2)cc1,Potency,[2],0.1 µM (active)
same,"activity, negative = inhibition",[3]; at 38 µM (top of the series),27.8% (inactive)
CCCCCCCC/C=C\CCCCCCCC(=O)NCCO,"activity change, negative = inhibition",[4]; [10],-20.4% (inactive)
OC[C@H]1O[C@@H](n2cnc3c(NC4CCCC4)ncnc32)[C@H](O)[C@@H]1O,"activity change, negative = inhibition",[4]; [10],7.15% [at 17.2 µM] (inactive)
same,"activity, negative = inhibition",[3]; at 17.2 µM (top of the series),15.8% (inactive)
CN=c1nc(-c2ccccc2)n(-c2ccccc2)s1,Potency,[2],5.01 µM (active)
same,"activity, negative = inhibition",[3]; at 38 µM (top of the series),8.46% (inactive)
Nc1ccc([N+](=O)[O-])cc1O,Potency,[5],> 92 µM (inactive)
same,Potency,[6],> 92 µM (inactive)
same,Potency,[7],> 92 µM (inactive)
same,Potency,[8],> 92 µM (inactive)
same,Potency,[9],> 92 µM (inactive)
Nc1ccc(C(=O)O)c(O)c1,"activity change, negative = inhibition",[4]; [10],10.1% [at 17.2 µM] (inactive) and -5.83% [at 17.2 µM] (inactive)
same,"activity, negative = inhibition",[3]; at 17.2 µM (top of the series),7.35% (inactive) and -0.89% (inactive)
O=c1cc(-c2ccccc2)oc2ccccc12,Potency,[5],> 92 µM (inactive)
same,Potency,[6],> 92 µM (inactive)
same,Potency,[7],> 92 µM (inactive)
same,Potency,[8],> 92 µM (inactive)
same,Potency,[9],> 92 µM (inactive)
CC1(C)CCC=[N+]1[O-],Potency,[2],inactive
same,"activity change, negative = inhibition",[4]; [10],-6.56% (inactive)
same,"activity, negative = inhibition",[3]; at 38 µM (top of the series),4.29% (inactive)
O=C1CN(/N=C/c2ccc([N+](=O)[O-])o2)C(=O)N1,Potency,[5],> 92 µM (inactive)
same,Potency,[6],7.84 µM (active)
same,Potency,[9],> 92 µM (inactive)
Nc1nc2ccc([N+](=O)[O-])cc2s1,Potency,[5],> 92 µM (inactive)
same,Potency,[6],> 92 µM (inactive)
same,Potency,[7],> 92 µM (inactive)
same,Potency,[8],> 92 µM (inactive)
same,Potency,[9],> 92 µM (inactive)
